Compound activity as filed in PubChem BioAssay.
This excerpt belongs to a sample that is enriched for hits.
HT1080NT lethal: kills 2HG-producing HT-1080-NT fibrosarcoma cells; HT-1080-NT fibrosarcoma viability, CellTiter-Glo ATP luminescence, 48 h; Potency, µM (top dose mostly 46.1 µM), without a hit: at the top dose activity, negative = less viability, most hits filed as cytotoxic; 1.6% of 360,000 active; AID 686970;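 further: NT is the 2HG producing partner of a matched IDH1 knockdown line; potency means the concentration at half of the fitted maximal effect; 0% = DMSO-treated cells and -100% = media-only wells without cells; nearly all actives have a fitted effect of over 55% in size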
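Compounds were tested in concentration-response format on HT-1080-NT cells for 48 hours at 37 degrees C. Cell viability came from CellTiter-Glo luminescence; curves were classified by r2, response magnitude and activity.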
IL-1B inflam inh: blocks inflammasome-driven IL-1 beta release; activity change, % at 57.5 µM; THP-1 LPS/ATP IL-1B secretion, AlphaLISA, 16 h; active compounds read low; 4.7% of 360,000 active; in the data active means activity change below about -50%; inconclusive means mostly about -30% to -49%
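THP-1 cells pretreated 1 hr with compounds (up to 57.5 uM final), then stimulated with LPS (250 ng/mL final) plus ATP (1.25 mM final); secreted IL-1B measured by AlphaLISA after 16 hr, decreased signal indicating inhibition.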
DT40 TDP1 no CPT: qHTS for Inhibitors of human tyrosyl-DNA phosphodiesterase 1 (TDP1): qHTS in cells in absence of CPT | 15% of 420,000 active | Potency, µM (titrated, usually from 46.2 µM), without a hit: at the highest dose activity change, negative = growth inhibition, hits mostly inhibitors | DT40 Tdp1-/- hTDP1 cells, no CPT, ATP luminescence, 48 h; further: potency means the concentration at half of the fitted maximal effect; nearly all actives have a fitted effect of over 55% in size
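Growth of hTDP1-complemented DT40 Tdp1-knockout cells is measured by ATP luminescence after at least 48 hr compound exposure at 37 °C, with DMSO substituting for the 20 nM CPT used in the parallel screen.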
DT40 TDP1 CPT: growth inhibition of DT40 Tdp1-/-;hTDP1 cells with camptothecin (screen for TDP1 inhibitors); AID 686979; 12% of 420,000 active; chicken DT40 Tdp1-/-;hTDP1 cells + 20 nM CPT, ATP luminescence, 48 h; Potency, µM (highest dose often 46.2 µM), for inactives: at the highest dose activity change, negative = growth inhibition, hits mostly inhibitors; further: potency means the concentration at half of the fitted maximal effect; nearly all actives have a fitted effect of over 55% in size
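Chicken DT40 Tdp1-/- cells stably complemented with human TDP1 were seeded at 400 cells/well in medium containing 20 nM camptothecin, exposed to pin-transferred compounds, and grown at 37 °C for at least 48 hr. Viability was read as ATP luminescence.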
HT1080 IDH1KD tx: kills HT-1080 cells with IDH1 knockdown | HT-1080 IDH1 knockdown viability, ATP luminescence, 48 h | Potency, µM (titrated, usually from 46.1 µM), for inactives: at the highest dose activity, negative = toxicity, usual class: cytotoxic | 2% of 360,000 active;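 further: potency means the concentration at half of the fitted maximal effect; 0% = DMSO wells and -100% = cell-free medium wells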
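Using the IDH1-knockdown HT-1080 line run in the same batch and compound series as the NT line, viability after 48 h at 37 °C was determined by CellTiter-Glo luminescence and expressed as % activity.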
ALOX12 inh: blocks human arachidonate 12S-lipoxygenase; AID 1671190; purified 12hLO, xylenol orange hydroperoxide absorbance; 1.1% of 580,000 active; P18054; Potency, µM (series often up to 108 µM), inactives show top-dose activity change, negative = inhibition, actives largely listed as inhibitors; further: potency means the concentration at half of the fitted maximal effect
Target sequence (P18054 whole entry, looked up): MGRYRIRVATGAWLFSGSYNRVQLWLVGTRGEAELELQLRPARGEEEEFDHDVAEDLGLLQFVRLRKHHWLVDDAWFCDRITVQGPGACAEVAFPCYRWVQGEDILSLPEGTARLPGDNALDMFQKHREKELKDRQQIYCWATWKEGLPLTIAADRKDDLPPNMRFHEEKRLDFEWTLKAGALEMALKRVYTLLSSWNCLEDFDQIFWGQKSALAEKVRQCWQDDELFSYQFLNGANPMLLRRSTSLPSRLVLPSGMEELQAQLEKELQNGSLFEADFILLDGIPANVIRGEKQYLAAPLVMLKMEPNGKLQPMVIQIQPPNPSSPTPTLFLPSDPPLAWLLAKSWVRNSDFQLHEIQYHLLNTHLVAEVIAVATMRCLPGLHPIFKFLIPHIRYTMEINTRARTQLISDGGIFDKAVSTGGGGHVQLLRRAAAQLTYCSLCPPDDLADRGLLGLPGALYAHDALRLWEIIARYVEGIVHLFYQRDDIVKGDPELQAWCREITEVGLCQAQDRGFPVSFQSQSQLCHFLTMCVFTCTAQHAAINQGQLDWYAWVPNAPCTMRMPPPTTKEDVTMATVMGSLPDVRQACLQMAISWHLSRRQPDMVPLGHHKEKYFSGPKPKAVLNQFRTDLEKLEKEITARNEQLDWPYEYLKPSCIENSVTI
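Purified human 12hLO at 150 nM in 25 mM Hepes, 0.01% Triton X-100, pH 7.0, preincubated 15 min at room temperature with compound. Reaction started with 40 uM arachidonic acid, 30 min at room temperature. Hydroperoxide measured by Fe-xylenol orange, 573/405 nm absorbance ratio.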
Starred values were filed as active, the others as inactive; [ ] = dose if it differs, or a comment. Unless noted, the call rests on the fitted dose curve; in most records, active means well fitted curve in the direction sought with a large enough effect; inconclusive means small, poorly fitted or top-dose-only effect, or another doubt; inactive means no such curve, though single readings can be large; an effect the other way counts as inactive or inconclusive. Unless noted, on the % scale 0 is the no-effect control and ±100 the full control effect.

O=C(/C=C/c1ccccc1)COC(=O)c1ccccc1 was read as HT1080NT lethal inconclusive, IL-1B inflam inh -8, DT40 TDP1 no CPT 9.2µM*, DT40 TDP1 CPT inconclusive, HT1080 IDH1KD tx inconclusive and ALOX12 inh -2%.
Screening O=C(Nc1cccc(Cl)c1)c1cc(-c2ccc3c(c2)OCO3)on1 returned DT40 TDP1 no CPT inconclusive, DT40 TDP1 CPT -29% and ALOX12 inh -9%.
For Cc1cc(Cl)c(S(=O)(=O)N2CCSCC2)cc1OCC(=O)NC1CCCCC1 the results were HT1080NT lethal inconclusive, IL-1B inflam inh -54*, DT40 TDP1 no CPT 18µM*, DT40 TDP1 CPT 16µM*, HT1080 IDH1KD tx -22% and ALOX12 inh 10%.
Screening Cc1noc(C)c1C1CCCN1C(=O)c1cc(-c2ccco2)on1 (stereo not drawn) returned ALOX12 inh -9%.
For COC(=O)CC(=O)CSc1nc(C)cc(C)c1C#N the results were HT1080NT lethal -10%, IL-1B inflam inh 40, DT40 TDP1 no CPT inconclusive, DT40 TDP1 CPT 29µM*, HT1080 IDH1KD tx -4% and ALOX12 inh 0%.
For CCCN(CC1CCOC1)S(=O)(=O)c1cc(F)cc(F)c1 (stereo not drawn) the results were ALOX12 inh 43%.
COc1ccc(C2=CC(=O)C[C@H](c3ccc(OC)cc3)C2)cc1 was read as HT1080NT lethal -1%, IL-1B inflam inh -2, DT40 TDP1 no CPT inconclusive, DT40 TDP1 CPT -24%, HT1080 IDH1KD tx 2% and ALOX12 inh 1%.
`COc1cccc(CN2CC[C@H]3COC(=O)N3c3cc(F)ccc3C2)c1` gave ALOX12 inh -1%[176 µM].
For O=C(c1ccccc1)N1CCN(c2ccc([N+](=O)[O-])c(NCc3cccnc3)c2)CC1 the results were HT1080NT lethal 0%, IL-1B inflam inh -28, DT40 TDP1 no CPT inconclusive, DT40 TDP1 CPT inconclusive, HT1080 IDH1KD tx -14% and ALOX12 inh -11%.
For CC(C)OC(=S)N/C(=N\S(=O)(=O)c1ccccc1)c1ccccc1 the results were HT1080NT lethal 7.1µM*, IL-1B inflam inh 11, DT40 TDP1 no CPT -1%, DT40 TDP1 CPT 7%, HT1080 IDH1KD tx 8.9µM* and ALOX12 inh -14%.
`CC(=O)c1cccc(-c2ccnc3c2CC(C(=O)Nc2cccc(OC(F)(F)F)c2)O3)c1` (stereo not drawn) gave HT1080NT lethal inconclusive, IL-1B inflam inh -6, DT40 TDP1 no CPT inconclusive, DT40 TDP1 CPT -4%, HT1080 IDH1KD tx 16µM* and ALOX12 inh inconclusive.
`O=C1NCCCCCCN(S(=O)(=O)c2cccc(F)c2)[C@H]2CCC[C@@H]12` gave ALOX12 inh 12%.
`O=C(N/N=C/c1ccc([N+](=O)[O-])o1)C1CC1` gave HT1080NT lethal -13%, IL-1B inflam inh 13, DT40 TDP1 no CPT 23µM*, DT40 TDP1 CPT 7.3µM*, HT1080 IDH1KD tx inconclusive and ALOX12 inh -14%.
`CCc1c(-c2ccc(OC)c(OC)c2)ncn1CCc1ccccc1OC` gave ALOX12 inh -13%.
Screening Cc1cc(C(=O)NC2CCCc3c2cnn3-c2ccc(C(C)(C)C)cc2)nn1C (stereo not drawn) returned HT1080NT lethal 13µM*, IL-1B inflam inh 5, DT40 TDP1 no CPT 16µM*, DT40 TDP1 CPT 8.2µM*, HT1080 IDH1KD tx -16% and ALOX12 inh -2%.
O=C1NC2(CCCCC2)C(=O)N1c1ccc(Cl)cc1 was read as HT1080NT lethal 4%, IL-1B inflam inh -4, DT40 TDP1 no CPT 13%, DT40 TDP1 CPT -1%, HT1080 IDH1KD tx 3% and ALOX12 inh 40%.
`O=[N+]([O-])c1ccc(Nc2nc(NCCN3CCOCC3)nc(Nc3ccc(Cl)cc3)n2)cc1` gave DT40 TDP1 no CPT 10µM* and DT40 TDP1 CPT 14µM*.
Cc1ccc(-c2nn3c(-c4ccccc4C)nnc3c3ccccc23)cc1 was read as DT40 TDP1 no CPT 18µM*, DT40 TDP1 CPT inconclusive and ALOX12 inh -18%.
For C[C@@H](C(=O)N1CCN(c2cccc(Cl)c2)CC1)n1cnc2ccccc2c1=O the results were ALOX12 inh 3%.
`Cc1nn(C)cc1C(C(=O)NC1CCCCC1)N(C(=O)Cc1cccs1)c1ccc(Cl)cc1` (stereo not drawn) gave HT1080NT lethal -4%, IL-1B inflam inh 1, DT40 TDP1 no CPT 6.5µM*, DT40 TDP1 CPT 2.9µM*, HT1080 IDH1KD tx -24% and ALOX12 inh 0%.
Screening CCCCCn1c(NCCO)nc2c1c(=O)[nH]c(=O)n2C returned ALOX12 inh -8%.
For COc1ccc(N2CCN(CCC(N)=O)CC2)cc1 the results were HT1080NT lethal 6%, IL-1B inflam inh 3, DT40 TDP1 no CPT -2%, DT40 TDP1 CPT 2%, HT1080 IDH1KD tx 0%[9.24 µM] and ALOX12 inh -15%.
O=C(NCCOc1ccccc1)c1cc2ccccc2oc1=O was read as ALOX12 inh 18%.
Screening CCCSc1nc2c(cnn2-c2ccccc2)c(=O)n1N returned HT1080NT lethal -1%, IL-1B inflam inh -63*, DT40 TDP1 no CPT inconclusive, DT40 TDP1 CPT -2%, HT1080 IDH1KD tx -10% and ALOX12 inh 2%.
Screening CC(CC(=O)Nc1cnc2ccccc2c1)c1ccccc1 (stereo not drawn) returned ALOX12 inh 16%.
`CCc1ccc(CNC(=O)c2ccccc2SC)s1` gave ALOX12 inh -20%.
`O=C(O)CCc1cc2n(n1)CCN(C(=O)c1ccccc1-n1cccc1)C2` gave ALOX12 inh -1%.
